For some assays here: Potency and affinity values are given separately.
What was measured:
Design in all cases: scale not given: direction of the effect not stated beside the values
[1] = target: Protein translocase subunit SecA (Escherichia coli (strain K12)) (UniProt P10408); assay: Assay to Identify E. coli SecA ATPase Inhibitors; assay type: functional; settings: 30 µM
[2] = target: T1, Ubiquitin-activating enzyme e1, putative (Leishmania donovani (strain BPK282A1)) (UniProt E9BSI1); assay: Leishmania donovani Ubiquitin Activating Enzyme (LdE1); assay type: functional; settings: 30 µM
T1 sequence (whole entry): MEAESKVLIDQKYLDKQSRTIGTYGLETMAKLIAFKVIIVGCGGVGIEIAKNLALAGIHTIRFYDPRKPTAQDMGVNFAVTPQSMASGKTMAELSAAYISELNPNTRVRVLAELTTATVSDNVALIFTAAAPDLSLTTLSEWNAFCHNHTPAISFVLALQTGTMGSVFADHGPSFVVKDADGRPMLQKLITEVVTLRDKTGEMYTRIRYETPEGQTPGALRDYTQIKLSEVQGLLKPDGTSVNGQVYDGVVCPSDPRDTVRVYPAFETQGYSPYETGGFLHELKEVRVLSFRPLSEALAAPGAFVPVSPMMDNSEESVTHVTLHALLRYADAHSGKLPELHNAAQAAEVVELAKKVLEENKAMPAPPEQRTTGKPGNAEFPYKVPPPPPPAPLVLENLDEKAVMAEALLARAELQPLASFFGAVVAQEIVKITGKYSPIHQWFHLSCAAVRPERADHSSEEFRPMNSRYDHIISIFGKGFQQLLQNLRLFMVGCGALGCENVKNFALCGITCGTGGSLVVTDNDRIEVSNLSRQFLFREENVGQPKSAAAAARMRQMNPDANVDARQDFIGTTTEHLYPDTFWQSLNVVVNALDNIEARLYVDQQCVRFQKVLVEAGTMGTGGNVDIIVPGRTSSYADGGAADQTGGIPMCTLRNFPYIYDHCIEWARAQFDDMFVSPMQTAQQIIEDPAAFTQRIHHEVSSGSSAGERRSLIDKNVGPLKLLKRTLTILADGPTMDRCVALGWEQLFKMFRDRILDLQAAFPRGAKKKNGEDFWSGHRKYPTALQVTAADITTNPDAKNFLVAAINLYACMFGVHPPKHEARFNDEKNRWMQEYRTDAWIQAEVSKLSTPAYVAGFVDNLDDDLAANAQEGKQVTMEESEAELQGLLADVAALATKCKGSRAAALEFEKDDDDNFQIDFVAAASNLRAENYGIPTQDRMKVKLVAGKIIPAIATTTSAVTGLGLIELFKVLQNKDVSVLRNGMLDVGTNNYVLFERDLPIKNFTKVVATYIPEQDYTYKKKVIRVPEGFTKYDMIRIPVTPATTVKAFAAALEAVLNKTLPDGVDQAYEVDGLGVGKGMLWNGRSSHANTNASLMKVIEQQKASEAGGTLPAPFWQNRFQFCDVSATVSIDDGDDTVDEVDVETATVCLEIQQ

[3] = target: AMP-activated protein kinase, AMPK (Homo sapiens) (UniProt P54646+O43741+P54619+Q9UGJ0+Q9Y478+Q13131+Q9UGI9); assay: AMP-dependent Kinase enzyme assay. An in vitro enzyme assay that detects ADP turnover that is directly proportional to AMPK activity. This uses naive AMPK that is activated during the assay with MK-8722; assay type: functional; settings: 30 µM
[4] = target: Sialic acid-binding Ig-like lectin 9 (Homo sapiens) (UniProt Q9Y336); assay: Hs-Siglec9 ALPHAscreen SOP 20170721; settings: 10 µM
Trypanosoma cruzi = assay: Trypanosoma cruzi phosphomannomutase and mannose-1-phosphate guanylyltransferase assay; assay type: functional; settings: 10 µM
[5] = target: T2, Arginase-2, mitochondrial (Homo sapiens) (UniProt P78540); assay: in vitro enzyme assay to detect the production of urea directly proportional to the activity of Arginase II; assay type: functional; settings: 33.3 µM; also: in the data most compounds retested in dose-response had high values
T2 sequence (whole entry): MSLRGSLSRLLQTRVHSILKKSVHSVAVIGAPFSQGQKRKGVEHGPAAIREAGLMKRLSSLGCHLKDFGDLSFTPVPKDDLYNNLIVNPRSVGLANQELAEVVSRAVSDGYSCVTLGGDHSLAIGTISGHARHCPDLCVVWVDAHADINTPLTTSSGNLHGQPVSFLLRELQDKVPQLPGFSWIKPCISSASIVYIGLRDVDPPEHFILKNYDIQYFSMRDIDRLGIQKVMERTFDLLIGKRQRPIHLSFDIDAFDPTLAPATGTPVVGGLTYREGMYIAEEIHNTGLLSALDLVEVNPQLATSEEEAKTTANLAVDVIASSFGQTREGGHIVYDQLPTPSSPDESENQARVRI

[6] = target: T3, Proteasome subunit beta (Trypanosoma cruzi) (UniProt O96673); assay: Trypanosoma cruzi proteasome chymotrypsin-like activity (TcProtChymo) assay.; also: in the data most compounds retested in dose-response had high values; assay type: functional; settings: 9.37 µM
T3 sequence (whole entry): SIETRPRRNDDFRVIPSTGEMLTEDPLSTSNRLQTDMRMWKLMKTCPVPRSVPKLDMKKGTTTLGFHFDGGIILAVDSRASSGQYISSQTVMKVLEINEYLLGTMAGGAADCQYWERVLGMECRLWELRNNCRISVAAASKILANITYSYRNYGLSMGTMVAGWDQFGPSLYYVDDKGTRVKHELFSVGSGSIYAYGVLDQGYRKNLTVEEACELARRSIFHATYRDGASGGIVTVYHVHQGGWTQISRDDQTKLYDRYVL

Homo sapiens = organism: Homo sapiens; assay: To identify inhibition of the IFN signalling (Jak-Stat) pathway via expression of an eGFP reporter gene under the control of an IFN-stimulated response element (ISRE) containing MxA promoter.; assay type: functional; settings: 30 µM
[7] = target: T4, Tyrosyl-tRNA synthetase, putative (Trypanosoma cruzi (strain CL Brener)) (UniProt Q4DSP6); assay: Trypanosoma cruzi tyrosyl tRNA synthetase (TcYRS) _High Tyrosine SOP; assay type: functional; settings: 30 µM; also: in the data most compounds retested in dose-response had high values
T4 sequence (whole entry): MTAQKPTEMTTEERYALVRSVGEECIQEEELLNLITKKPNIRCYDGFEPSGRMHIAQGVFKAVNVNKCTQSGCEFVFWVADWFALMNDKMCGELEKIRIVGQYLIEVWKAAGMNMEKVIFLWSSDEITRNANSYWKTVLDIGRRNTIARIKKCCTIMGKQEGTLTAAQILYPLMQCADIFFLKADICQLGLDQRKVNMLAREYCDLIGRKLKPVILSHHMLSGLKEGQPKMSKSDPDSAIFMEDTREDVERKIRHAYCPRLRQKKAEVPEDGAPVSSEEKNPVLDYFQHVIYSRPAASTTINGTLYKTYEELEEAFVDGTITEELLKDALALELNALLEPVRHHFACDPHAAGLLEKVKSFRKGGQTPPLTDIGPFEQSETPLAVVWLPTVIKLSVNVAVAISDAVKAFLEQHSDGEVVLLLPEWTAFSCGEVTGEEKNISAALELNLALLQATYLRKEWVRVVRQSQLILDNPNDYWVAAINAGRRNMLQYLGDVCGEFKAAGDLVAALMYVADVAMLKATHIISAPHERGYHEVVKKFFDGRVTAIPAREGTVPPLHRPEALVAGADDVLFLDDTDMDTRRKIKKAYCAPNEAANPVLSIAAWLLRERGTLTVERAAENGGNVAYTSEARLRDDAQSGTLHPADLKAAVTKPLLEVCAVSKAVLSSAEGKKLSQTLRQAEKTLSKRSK

[8] = target: T4, Tyrosyl-tRNA synthetase, putative (Trypanosoma cruzi (strain CL Brener)); assay: Trypanosoma cruzi tyrosyl tRNA synthetase (TcYRS) SOP; assay type: functional; settings: 30 µM
[9] = target: Chromo domain-containing protein 1 (Saccharomyces cerevisiae (strain ATCC 204508 / S288c) (Baker's yeast)) (UniProt P32657); assay: ScCHD-1 Enzyme Inhibition Assay; assay type: functional; settings: 30 µM; also: in the data most compounds retested in dose-response had high values
Chromo domain-containing protein 1 (Saccharomyces cerevisiae (strain ATCC 204508 / S288c) (Baker's yeast)), sequence (P32657 whole entry, the tested form may be a part): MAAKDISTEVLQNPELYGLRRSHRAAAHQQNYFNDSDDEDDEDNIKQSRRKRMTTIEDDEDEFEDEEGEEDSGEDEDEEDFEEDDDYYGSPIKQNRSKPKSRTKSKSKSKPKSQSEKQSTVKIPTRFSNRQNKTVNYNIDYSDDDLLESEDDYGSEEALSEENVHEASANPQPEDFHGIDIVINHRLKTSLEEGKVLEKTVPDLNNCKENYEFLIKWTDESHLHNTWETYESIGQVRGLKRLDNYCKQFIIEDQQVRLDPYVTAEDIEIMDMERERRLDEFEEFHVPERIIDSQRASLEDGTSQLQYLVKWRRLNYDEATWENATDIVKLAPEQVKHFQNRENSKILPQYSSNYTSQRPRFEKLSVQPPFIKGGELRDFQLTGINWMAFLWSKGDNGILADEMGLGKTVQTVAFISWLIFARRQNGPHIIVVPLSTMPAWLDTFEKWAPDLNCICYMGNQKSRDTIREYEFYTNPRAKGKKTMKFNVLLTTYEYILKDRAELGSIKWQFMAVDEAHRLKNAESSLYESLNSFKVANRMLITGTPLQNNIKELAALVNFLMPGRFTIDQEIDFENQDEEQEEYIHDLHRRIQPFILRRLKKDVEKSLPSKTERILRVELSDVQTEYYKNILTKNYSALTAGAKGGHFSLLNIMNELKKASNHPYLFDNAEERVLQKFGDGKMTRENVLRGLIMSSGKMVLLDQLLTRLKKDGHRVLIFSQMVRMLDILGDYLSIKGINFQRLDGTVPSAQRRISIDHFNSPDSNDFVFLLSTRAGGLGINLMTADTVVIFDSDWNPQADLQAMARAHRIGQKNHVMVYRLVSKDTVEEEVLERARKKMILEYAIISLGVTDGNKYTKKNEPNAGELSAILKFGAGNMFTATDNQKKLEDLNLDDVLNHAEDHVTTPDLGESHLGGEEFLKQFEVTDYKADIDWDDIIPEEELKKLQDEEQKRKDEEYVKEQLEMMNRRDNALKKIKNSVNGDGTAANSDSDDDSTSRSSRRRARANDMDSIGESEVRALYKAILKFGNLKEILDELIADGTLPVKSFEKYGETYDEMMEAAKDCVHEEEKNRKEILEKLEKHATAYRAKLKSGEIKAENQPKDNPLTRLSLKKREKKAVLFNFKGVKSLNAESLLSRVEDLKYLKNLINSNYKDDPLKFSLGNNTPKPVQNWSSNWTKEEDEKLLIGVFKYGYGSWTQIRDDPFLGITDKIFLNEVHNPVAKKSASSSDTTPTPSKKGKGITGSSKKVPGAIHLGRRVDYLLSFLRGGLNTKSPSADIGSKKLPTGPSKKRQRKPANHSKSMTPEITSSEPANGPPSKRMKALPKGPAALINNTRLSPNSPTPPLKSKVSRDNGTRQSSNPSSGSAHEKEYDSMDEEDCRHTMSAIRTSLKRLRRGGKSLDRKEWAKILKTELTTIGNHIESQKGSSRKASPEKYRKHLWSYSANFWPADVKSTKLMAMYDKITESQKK

Sialic acid-binding Ig-like lectin 9 (Homo sapiens), sequence (Q9Y336 whole entry): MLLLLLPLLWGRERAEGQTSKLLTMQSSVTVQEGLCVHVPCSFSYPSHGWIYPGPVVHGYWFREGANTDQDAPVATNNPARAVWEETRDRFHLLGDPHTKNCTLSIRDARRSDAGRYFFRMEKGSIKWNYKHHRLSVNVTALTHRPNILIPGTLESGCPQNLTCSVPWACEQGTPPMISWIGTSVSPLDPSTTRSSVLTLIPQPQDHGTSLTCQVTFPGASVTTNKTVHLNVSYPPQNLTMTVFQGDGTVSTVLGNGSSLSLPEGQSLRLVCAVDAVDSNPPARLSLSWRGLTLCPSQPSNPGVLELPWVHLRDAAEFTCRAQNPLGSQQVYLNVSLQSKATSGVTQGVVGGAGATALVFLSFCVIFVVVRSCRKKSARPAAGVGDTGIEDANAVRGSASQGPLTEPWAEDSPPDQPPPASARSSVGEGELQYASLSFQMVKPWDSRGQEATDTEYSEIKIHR
Protein translocase subunit SecA (Escherichia coli (strain K12)), sequence (P10408 whole entry): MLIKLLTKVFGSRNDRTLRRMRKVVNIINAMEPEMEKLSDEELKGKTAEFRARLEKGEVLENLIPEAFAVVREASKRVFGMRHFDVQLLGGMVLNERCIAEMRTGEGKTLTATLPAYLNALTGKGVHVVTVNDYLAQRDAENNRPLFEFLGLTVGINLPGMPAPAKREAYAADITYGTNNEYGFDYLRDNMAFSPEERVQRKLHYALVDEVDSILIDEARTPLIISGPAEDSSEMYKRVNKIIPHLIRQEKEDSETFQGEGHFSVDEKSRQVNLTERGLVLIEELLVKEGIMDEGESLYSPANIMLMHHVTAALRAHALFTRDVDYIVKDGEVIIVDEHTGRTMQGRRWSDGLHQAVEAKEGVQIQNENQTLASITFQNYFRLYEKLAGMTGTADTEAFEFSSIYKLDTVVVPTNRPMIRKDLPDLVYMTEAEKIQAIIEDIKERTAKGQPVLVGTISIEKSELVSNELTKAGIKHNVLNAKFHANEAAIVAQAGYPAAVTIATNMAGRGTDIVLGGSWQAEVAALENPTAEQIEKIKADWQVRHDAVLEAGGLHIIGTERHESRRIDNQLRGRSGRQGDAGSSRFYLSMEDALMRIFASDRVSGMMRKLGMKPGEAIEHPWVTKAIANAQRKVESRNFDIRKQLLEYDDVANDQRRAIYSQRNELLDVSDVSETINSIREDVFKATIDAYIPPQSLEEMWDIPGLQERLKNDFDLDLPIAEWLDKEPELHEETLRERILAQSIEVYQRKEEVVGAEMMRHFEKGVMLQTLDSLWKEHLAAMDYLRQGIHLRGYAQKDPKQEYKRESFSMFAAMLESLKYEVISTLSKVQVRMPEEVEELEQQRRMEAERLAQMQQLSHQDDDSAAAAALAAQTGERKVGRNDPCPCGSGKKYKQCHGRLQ

SMILES	Percent Effect [1]	Percent Effect [2]	Percent Effect [3]	Percent Effect [4]	Percent Effect (Trypanosoma cruzi)	Percent Effect [5]	Percent Effect [6]	Percent Effect (Homo sapiens)	Percent Effect [7]	Percent Effect [8]	Percent Effect [9]
CN1CCN(C(=O)NC2CC2)Cc2cccnc21	-0.328%	10.7%	-1.13%	3.38%	-1.35%	-23.5%	12%	-4.24%	6.25%	25%	-7.54%
Cc1nc(COC[C@@H]2CC[C@H]3[C@H](CCN3S(C)(=O)=O)O2)cs1	1.19%	8.11%	-0.571%	-10.8%	-6.94%	7.96%	23.4%	8.05%	6.49%	10.3%	0.52%
COCCN(Cc1ccoc1)C(=O)c1ccccc1Cl	-4.82%	0%	0.957%	-4.22%	-4.24%	-1.94%	0.522%	14.2%	1.06%	1.28%	-1.4%
CN(CCc1ccccc1)Cc1cc(C(=O)N2CCCC2(C)C)no1	8.96%	13.7%	-8.24%	6.18%	-2.38%	-17.6%	11%	33.7%	8.33%	11.1%	-0.0446%
COC(=O)c1cc(OCC2CCC2)cc(C(=O)N[C@@H]2CNCC[C@H]2O)c1	-7.97%	0%	-18.2%	10.2%	-0.392%	-2.73%	4.44%	36%	0%	0%	-7.21%
Cn1ccc(C(=O)N2CCC[C@]3(C[C@@H](OCc4ccccn4)CO3)C2)n1	-3.65%	13.5%	2.83%	-1.64%	-2.64%	8.6%	15.1%	2.73%	8.65%	17.9%	-1.5%
NC(=O)C(CNC(=O)Cc1ccc(F)cc1)Cc1ccc(F)cc1 (configuration not stated)	-4.48%	2.63%	-46.9%	-3.44%	-4.19%	0%	11.4%	19.6%	0%	0%	-3.68%
CC(=O)NCC(=O)N1CCC2(CC1)CN(c1cccnc1)C(=O)CO2	-1.82%	13.5%	-3.23%	-10.1%	-3.42%	2.87%	26.2%	-0.0812%	-1.08%	10.3%	0.305%
CCN1CCn2c(C)cnc2C12CCN(C(=O)CC(C)C)CC2	-1.23%	10.7%	6.38%	-1.92%	-4.83%	-59%	18.1%	1.06%	0%	5%	-5.61%
Cc1nnc(N2CCC(CS(N)(=O)=O)CC2)c(C#N)c1C	-5.18%	2.6%	-17.4%	-9.8%	0.49%	-1.9%	16.1%	7.88%	3.81%	9.41%	-16.6%
CC(Cn1ccnc1)NC(=O)NCCc1ccccn1 (configuration not stated)	-1.01%	21.1%	-0.947%	-4.27%	1.69%	-2.3%	21.2%	6.74%	5.39%	21.9%	-8.97%
COc1nn(C)c2c1CCCN(C(=O)c1ccccc1)C2	-4.93%	2.7%	-0.442%	-2.98%	-1.76%	-1.25%	-1.27%	3.41%	4.95%	1.22%	-2.72%
CC(NCc1cccnc1)c1ccc(OCC(=O)NC2CC2)cc1 (configuration not stated)	-4.57%	1.27%	10.2%	0.488%	-2.15%	-0.215%	12.2%	-0.549%	-2.08%	-2.53%	4.29%
Cc1ccoc1C(=O)NCC(Cc1ccc(F)cc1)C(N)=O (configuration not stated)	-1.94%	18.2%	4.14%	0.338%	3.62%	4.42%	15.3%	-1.29%	7.62%	23.5%	-14.3%
Cn1ccnc1CNC1CCCN(Cc2noc(C3CC3)n2)C1 (configuration not stated)	-1.62%	0%	-11.6%	4.95%	2.9%	3.81%	13.8%	1.96%	10.1%	17.1%	-3.57%
Cc1ccc(-c2ncc(C(=O)NCCNC(=O)C(C)C)s2)c(C)c1	-2.93%	5.41%	-5.86%	-1.89%	-3.87%	-2%	2.52%	15.8%	4.43%	11.1%	-8.7%
Cn1cccc1C(=O)N1CCC2(CC1)CN(c1ccccn1)CCO2	-5.31%	5.2%	-0.668%	10.6%	9.54%	-55.2%	5.49%	6.16%	-2.15%	-1.24%	-2.89%
COc1ncc(NC(=O)Nc2cc(C)ccc2OC)cn1	-9.27%	15.6%	-6.73%	-2.77%	9.57%	0.645%	15.3%	10.7%	3.17%	11.5%	-7.83%
Cc1cccc(C)c1OCCNC(=O)NC(C)c1nncn1C (configuration not stated)	-5.7%	15.6%	-1.02%	-14.1%	5%	-2.32%	25.8%	18.1%	8.57%	23.5%	-21.4%
CN(Cc1cn2c(n1)CN(C1CCOC1)CC2)Cc1ccco1 (configuration not stated)	0.0628%	5.33%	0.778%	1.26%	5.99%	-58.2%	16.1%	15.2%	6.25%	20%	-10.2%
Cc1cc(CN(C)C2CCCN(c3cccnn3)C2)on1 (configuration not stated)	-4.98%	-2.67%	-10.6%	-0.639%	4.19%	1.56%	16.2%	-1.53%	11.5%	13.6%	-1.67%
O=C(Nc1ccc(F)cc1)N1C[C@H]2CC[C@@H]1CN(Cc1cccnc1)C2	-3.11%	11%	4.71%	-2.61%	-2.15%	4.54%	13.3%	9.03%	10.8%	20%	-5.73%
